Laboratory results published in PubChem BioAssay.
The source made the active and inactive calls.

Legend:
[1] = system: Plasmodium falciparum Sir2 (PF13_0152, Sir2A); assay: pfSir2 binders on small-molecule microarrays, primary screen, biochemical, small-molecule microarray, 635 nm fluorescence (AID 1098); settings: small-molecule microarray binding, fluorescence 635 nm; higher = more signal;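 also: score merges spot fluorescence intensity with its signal-to-noise ratio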
[2] = small-molecule microarray binders of probe aDKK1, primary screen, biochemical, biotinylated probe, 635/667 nm fluorescence (AID 1099); settings: higher = more signal;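 also: score merges 667nm spot fluorescence with signal to noise across triplicate slides; reference of the scale not given here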
[3] = small-molecule microarray binders of probe aCHRDL2, primary screen, biochemical, biotinylated probe, 635/667 nm fluorescence (AID 1100); settings: higher = more signal
[4] = splicing luciferase reporter signal modulators, primary screen, spliceosome inhibition project, cell-based, HEK293, splice +/- reporter (AID 1101); settings: luminescence, 24 h, higher = more signal, called active from +8 up or from −8 down;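 also: HEK293 cells carrying a splicing-competent luciferase reporter gene; test concentration not given here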
[5] = biological target: Fibroblast growth factor 10 (Homo sapiens) (UniProt O15520); assay: FGF10 binders on small-molecule microarrays, primary screen, biochemical, small-molecule microarray, 635 nm fluorescence (AID 1102); settings: FGF10 binding, fluorescence 635 nm, higher = more signal
Fibroblast growth factor 10 (Homo sapiens), sequence (O15520 whole entry, looked up): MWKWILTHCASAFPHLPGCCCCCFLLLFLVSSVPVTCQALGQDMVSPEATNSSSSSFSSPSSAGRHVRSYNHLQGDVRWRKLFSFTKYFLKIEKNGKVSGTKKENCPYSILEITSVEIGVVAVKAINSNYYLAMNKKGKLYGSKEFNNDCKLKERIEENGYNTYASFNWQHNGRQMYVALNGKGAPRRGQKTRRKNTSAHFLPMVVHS

[6] = system: glycogen synthase kinase-3 (GSK3A per assay name; protocol says GSK3B); assay: GSK3 binders on small-molecule microarrays, primary screen, biochemical, small-molecule microarray, 635 nm fluorescence, GSK3A (AID 1103); settings: small-molecule microarray binding, fluorescence 635 nm; higher = more signal; also: the record names both GSK3A and GSK3B
[7] = biological target: Epidermal growth factor receptor (Homo sapiens) (UniProt P00533); assay: EGFR binders on small-molecule microarrays, primary screen, biochemical, small-molecule microarray, 635 nm fluorescence (AID 1104); settings: EGFR binding, higher = more signal;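 also: score merges 667 nm emission intensity with spot signal to noise over triplicate slides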
Epidermal growth factor receptor (Homo sapiens), sequence (P00533 whole entry, looked up): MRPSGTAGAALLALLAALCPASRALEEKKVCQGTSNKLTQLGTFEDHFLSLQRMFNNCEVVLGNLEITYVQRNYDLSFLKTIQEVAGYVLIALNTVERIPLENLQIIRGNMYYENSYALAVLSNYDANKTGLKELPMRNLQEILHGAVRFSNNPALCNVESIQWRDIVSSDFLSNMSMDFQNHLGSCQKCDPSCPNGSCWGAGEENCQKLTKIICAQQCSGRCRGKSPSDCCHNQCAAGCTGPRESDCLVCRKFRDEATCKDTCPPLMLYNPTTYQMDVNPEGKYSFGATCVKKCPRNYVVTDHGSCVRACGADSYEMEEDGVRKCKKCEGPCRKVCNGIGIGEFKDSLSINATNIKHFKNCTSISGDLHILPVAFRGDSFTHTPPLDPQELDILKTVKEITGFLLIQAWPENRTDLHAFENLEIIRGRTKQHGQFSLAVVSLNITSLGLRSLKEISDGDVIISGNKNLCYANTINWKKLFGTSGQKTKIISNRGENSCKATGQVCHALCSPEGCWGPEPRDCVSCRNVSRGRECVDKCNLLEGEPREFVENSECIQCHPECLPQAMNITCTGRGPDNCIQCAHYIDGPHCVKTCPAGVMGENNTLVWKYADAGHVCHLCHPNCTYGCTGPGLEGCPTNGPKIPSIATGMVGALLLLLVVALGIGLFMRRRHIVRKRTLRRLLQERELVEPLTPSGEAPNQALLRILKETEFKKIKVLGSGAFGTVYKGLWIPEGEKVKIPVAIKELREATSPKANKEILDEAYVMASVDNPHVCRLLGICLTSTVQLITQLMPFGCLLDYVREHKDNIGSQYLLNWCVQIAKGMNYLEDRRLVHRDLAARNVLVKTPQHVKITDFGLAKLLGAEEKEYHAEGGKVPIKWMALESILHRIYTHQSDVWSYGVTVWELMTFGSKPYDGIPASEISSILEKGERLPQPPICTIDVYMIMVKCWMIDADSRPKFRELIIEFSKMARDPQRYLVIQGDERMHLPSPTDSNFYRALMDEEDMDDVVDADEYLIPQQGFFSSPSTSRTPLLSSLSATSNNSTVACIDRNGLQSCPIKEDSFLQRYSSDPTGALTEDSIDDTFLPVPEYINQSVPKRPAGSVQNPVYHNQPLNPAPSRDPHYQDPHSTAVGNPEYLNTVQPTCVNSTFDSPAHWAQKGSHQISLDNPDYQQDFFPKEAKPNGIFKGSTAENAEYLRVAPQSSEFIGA

[8] = biological target: Follistatin-related protein 3 (Homo sapiens) (UniProt O95633); assay: FSTL3 binders on small-molecule microarrays, primary screen, biochemical, small-molecule microarray, 635 nm fluorescence (AID 1105); settings: FSTL3 binding, higher = more signal;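 also: score merges emission near 667 nm and signal to noise per printed spot across three slides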
Follistatin-related protein 3 (Homo sapiens), sequence (O95633 whole entry, looked up): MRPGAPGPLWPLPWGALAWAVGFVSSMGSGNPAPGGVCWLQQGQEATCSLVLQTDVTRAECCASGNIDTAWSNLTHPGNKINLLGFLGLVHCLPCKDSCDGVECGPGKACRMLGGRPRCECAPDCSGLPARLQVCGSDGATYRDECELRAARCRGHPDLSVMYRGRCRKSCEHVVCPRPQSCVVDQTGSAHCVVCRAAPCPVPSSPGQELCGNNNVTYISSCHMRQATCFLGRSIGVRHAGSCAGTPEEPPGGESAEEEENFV

[9] = biological target: Dickkopf-related protein 1 (Homo sapiens) (UniProt O94907); assay: DKK1 binders on small-molecule microarrays, primary screen, biochemical, small-molecule microarray, 635 nm fluorescence scan (AID 1106); settings: DKK1 binding, higher = more signal;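 also: score merges emission near 667 nm with signal to noise over three replicate slides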
Dickkopf-related protein 1 (Homo sapiens), sequence (O94907 whole entry, looked up): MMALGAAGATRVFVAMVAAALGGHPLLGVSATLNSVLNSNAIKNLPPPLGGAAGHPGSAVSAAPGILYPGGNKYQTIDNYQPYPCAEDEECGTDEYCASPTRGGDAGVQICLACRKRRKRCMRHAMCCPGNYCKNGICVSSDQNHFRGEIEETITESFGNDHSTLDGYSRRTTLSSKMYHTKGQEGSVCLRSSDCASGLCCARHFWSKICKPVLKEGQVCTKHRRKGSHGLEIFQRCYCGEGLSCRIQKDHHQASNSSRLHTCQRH

[10] = system: Inhibin beta A chain (activin A); assay: INHBA (activin A) binders on microarrays, primary screen, biochemical, small-molecule microarray, 635 nm fluorescence scan (AID 1107); settings: small-molecule microarray binding, higher = more signal;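 also: mouse activin A protein probed at 4.33 µg/mL on printed slides; score merges bound-protein fluorescence near 667 nm with spot signal-to-noise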

SMILES	composite z-score [1]	composite z-score [2]	composite z-score [3]	z-score [4]	composite z-score [5]	composite z-score [6]	composite z-score [7]	composite z-score [8]	composite z-score [9]	composite z-score [10]
CO[C@@H]1COC(=O)CC=C[C@@H](C)[C@@H]2C=C[C@H](O)[C@@H](COC(=O)[C@H](C)NC(=O)CC=C[C@H]1C)O2	1.46	-0.308	-1.09	-1.09 (inactive)	0.441	0.674	1.04	1.03	1.28	0.578
CCOC(=O)[C@H](Cc1ccccc1)NC(=O)CCC1CC(OC(=O)NCc2ccc3c(c2)OCO3)CC2(CCCC(COC(=O)NCc3cccc(C(F)(F)F)c3)O2)O1 (stereo not given in full)	0.239	0.113	-0.338	-1.18 (inactive)	0.984	0.584	0.314	1	0.495	0.321
CCN(CC)c1ccc(N2CC=CC34O[C@@H]5/C=C\CCC(C)OC(=O)C5[C@H]3C(=O)N(CCCO)[C@@H]4C2=O)cc1 (stereo not given in full)	1.44	-0.137	0.325	0.122 (inactive)	-0.221	-0.615	-1.02	-0.777	-0.492	1.01
CCOC(=O)NN=C1C[C@@H](O)[C@@H](O)[C@@H]2[C@@H]3C(=O)N(CC)C(=O)[C@@H]3CC[C@@H]12	0.163	-0.407	-0.263	0.379 (inactive)	0.664	0.434	0.684	0.518	0.14	-0.232
CC(CCN1CCc2nc(-c3ccccc3)c(-c3ccccc3)cc2C1)=NO[C@H](C)c1cn([C@@H]2COC[C@H]2O)nn1	1.1	-0.182	-0.432	0.611 (inactive)	0.215	0.403	0.0515	0.343	0.0546	0.763
C=CCN1C(=O)[C@]2(O[C@H](CCn3cc(CCO)nn3)[C@@H]([Si](C)(C)c3ccc(OC)cc3)[C@@H]2C)c2cc(N3CCOC3=O)ccc21	1.62	-0.286	0.223	2.29 (inactive)	0.301	0.341	-0.82	-0.609	-0.555	0.175
O=C1[C@H]2[C@H]3[C@H](O)[C@H](O)CC(=NOC[C@@H](O)COCc4ccco4)[C@@H]3CC[C@H]2C(=O)N1c1ccc(F)cc1F	0.365	-0.399	-0.712	0.237 (inactive)	0.579	0.318	0.931	0.499	0.671	0.574
COC(=O)[C@H](C)NC(=O)[C@@H](C)CO	0.241	0.0939	-0.469	0.364 (inactive)	0.572	0.844	0.499	0.258	0.338	-0.776
COC(=O)[C@H](C)NC(=O)CCC1CC(OC(=O)NCCc2ccc(F)cc2)CC2(CCCC(COC(=O)NCCc3ccc(Cl)cc3)O2)O1 (stereo not given in full)	0.316	0.0144	-0.615	-0.137 (inactive)	1.07	0.987	0.344	1.29	1.05	0.0063
CN1C(=O)C2C=CC(C(O)C(c3ccccc3)c3ccccc3)N(NC(=O)OC(C)(C)C)C2C1=O (stereo not given)	1.46	1.21	1.22	1.71 (inactive)	1.03	1.12	0.341	1.24	0.452	-0.109
COc1ccc(O[C@H]2C=C[C@@H](c3ccccc3)O[C@@H]2COC(=O)CCC(C)=NOCC[C@@H]2C=C[C@H](OC(C)=O)[C@@H](COC(C)=O)O2)cc1	0.868	-0.0184	-0.483	-0.484 (inactive)	-0.249	-0.362	0.275	0.415	0.371	1.22
COCCCNC(=O)[C@@]1(CCS(=O)(=O)c2ccccc2)N=C(c2ccc(OCCCO)cc2)O[C@H]1c1ccccc1	1.69	1.45	1.16	0.409 (inactive)	1.12	1.29	-0.11	-0.21	0.026	0.0123
CCN1C(=O)[C@H]2[C@H]3[C@H](O)[C@H](O)CC(=NOCc4ccccc4)[C@@H]3CC[C@H]2C1=O	0.119	0.214	-0.585	-1.02 (inactive)	0.302	0.478	0.33	0.51	0.267	0.383
CC(=O)O[C@H]1C2=C(C(=O)[C@@H]3O[C@@H]31)[C@H]1C(C)O[C@@H]2[C@@]23C(=O)[C@@H]4O[C@@H]4[C@@H](O)C2=CO[C@H](C)[C@@H]13 (stereo not given in full)	0.452	-0.475	-0.62	0.15 (inactive)	0.374	-0.0186	0.197	-0.0861	0.326	0.702
CC[C@@H](c1ccccc1)n1c(=O)n2n(c1=O)[C@H]1[C@H](O)[C@@H]3O[C@@H]3C(=NOCC(C)C)[C@H]1CC2	0.315	-0.187	-0.532	1.26 (inactive)	-0.0238	0.0344	0.143	0.227	0.202	-0.0597
COc1cccc([C@H]2Oc3ccc(OC)cc3C(=NOC(C)CN3CCCc4nc(C)c(C)cc43)[C@@H]2O)c1 (stereo not given in full)	-0.403	-0.207	-0.335	-0.467 (inactive)	0.474	0.827	0.746	0.0288	0.492	-0.109

SMILES	composite z-score [1]	composite z-score [2]	composite z-score [3]	z-score [4]	composite z-score [5]	composite z-score [6]	composite z-score [7]	composite z-score [8]	composite z-score [9]	composite z-score [10]
Cc1cc2c(c(=O)o1)[C@H](O)[C@H]1O[C@H]1C2=O	0.412	-0.178	-0.245	-0.331 (inactive)	0.88	0.191	0.0205	-0.139	-0.0438	0.623
COC(=O)C1=CCC(c2cccc(Cl)c2)O1 (stereo not given)	1.15	-0.138	0.381	-1.15 (inactive)	0.044	-0.842	-0.412	-0.578	-0.476	1.09
COC(=O)CC1OC1[C@H](C)[C@@H](OC)C(C)C (stereo not given in full)	0.505	-0.0977	-0.111	0.743 (inactive)	0.142	-0.792	0.335	0.0479	0.82	1.32
CC(CCC(=O)OC[C@H]1O[C@H](C#Cc2ccccc2)C=C[C@@H]1Oc1ccc(C)cc1)=NOC[C@@H](O)COCc1ccco1	1.33	-0.627	-0.044	-0.0928 (inactive)	-3.07	-1.25	-3.58	-3.18	-2.09	-2.69
COc1ccc(O[C@H]2C=C[C@@H](c3ccccc3)O[C@@H]2COC(=O)N2CCCCC2)cc1	-0.0945	-0.173	-0.225	0.757 (inactive)	-0.398	-0.732	0.0392	-0.0999	0.0004	1.42
O=C1c2ccccc2[C@@]2(Cc3ccccc3N(C3CC3)C2=O)[C@H](c2ccc(CO)cc2)N1Cc1ccccc1C(F)(F)F	-0.0922	0.261	0.281	-0.628 (inactive)	-0.837	-0.433	-0.942	-0.672	-1.2	0.394
CCN1C(=O)[C@H]2[C@H]3[C@H](O)[C@H](O)CC(=NOC(C)CN4CCCCc5nc(C)c(C)cc54)[C@@H]3CC[C@H]2C1=O (stereo not given in full)	0.438	-0.206	-0.667	0.279 (inactive)	0.471	0.606	0.78	0.756	0.78	0.834
C=CC[C@@H]1C=C[C@H](ON=C(C)CCN2CCc3nc(CC)c(CC)cc3C2)[C@@H](CO)O1	1.17	0.0057	0.386	0.00248 (inactive)	-0.0543	0.491	0.609	1.14	0.907	1.8
CCOC(=O)CCN1C(=O)[C@H]2[C@H]3[C@H](O)[C@H](O)CC(=NNC(=O)OCc4ccc(OC)cc4)[C@@H]3CC[C@H]2C1=O	0.0745	-0.0545	-0.476	0.454 (inactive)	0.567	0.754	0.593	1.32	0.819	0.334
CCOC(=O)C[C@H]1[C@H](OC(=O)c2cc3ccccc3oc2=O)[C@@H](NC(=O)c2ccc3ccccc3n2)c2cc(OCCCO)ccc2N1C(=O)c1ccccc1	0.564	0.414	-0.0652	-0.38 (inactive)	1.4	0.439	0.344	0.948	1.04	0.513
CC(C)=CCCC(C)=CCON=C1[C@H]2CCn3c(=O)n(C)c(=O)n3[C@H]2[C@H](O)[C@@H]2O[C@H]12	0.819	-0.317	-0.378	0.709 (inactive)	0.868	1.26	0.779	1.05	0.921	0.832
CC1CC/C=C\[C@H]2OC34C=CCN(C(C)C)C(=O)[C@H]3N(CCCO)C(=O)[C@@H]4C2C(=O)O1 (stereo not given in full)	1.29	-0.268	0.0886	-0.037 (inactive)	-0.79	-0.785	-1.74	-1.21	-1.23	-0.476
CO[C@H]1COC(=O)[C@@H]2CCCN2C(=O)CC=C[C@@H](C)[C@H](OC)COC(=O)CC=C[C@@H]1C	0.401	-0.569	-1.28	-0.555 (inactive)	1.09	1.06	1.64	1.47	1.63	1.5
COc1ccc(O[C@H]2C=C[C@@H](c3ccccc3)O[C@@H]2COC(=O)CCC(C)=NO[C@H](C)c2cn([C@@H]3COC[C@H]3O)nn2)cc1	0.716	-0.226	-0.791	-1.25 (inactive)	0.39	0.387	0.562	0.706	0.583	-0.298
CCc1cc2c(nc1CC)CCN(CCC(C)=NOC[C@@H](O)[C@H]1O[C@@H]3OC(C)(C)O[C@@H]3[C@H]1O)C2	0.569	-0.54	-0.32	-0.173 (inactive)	0.123	0.175	0.352	0.285	0.453	0.963
O=C1O[C@@H](c2ccccc2)[C@@H](c2ccccc2)N2[C@@H](c3ccc(OCCO)cc3)[C@]3(C(=O)Nc4ccccc43)[C@@H](C(=O)N3CCN(c4ncccn4)CC3)[C@H]12	1.4	0.556	-0.0223	-0.0125 (inactive)	0.69	1.22	0.774	1.23	0.886	0.38
